Experimental data reported in PubChem BioAssay AID485290 (National Center for Advancing Translational Sciences (NCATS), 2010).
Several values for one entry are separate records, joined by “and”; a condition that tells them apart may be missing. Equal values may be shown once. In all, about 350,000 compounds went through this assay and about 990 (0.28%) were called active. Inconclusive results (about 2%) are left out. The sample holds actives, similar compounds and a random draw of the others, so the mix is not that of the screen. The call rests on the fitted dose curve; in most records, active means well fitted inhibition curve with a large enough effect; inconclusive means small, poorly fitted or top-dose-only effect; inactive means no such curve, though single readings can be large or run the other way. The source holds several records for some structures; these can differ, active in one and inactive in another.

molecular target: Tyrosyl-DNA phosphodiesterase 1 (Homo sapiens) (UniProt Q9NUW8); assay: qHTS Assay for Inhibitors of Tyrosyl-DNA Phosphodiesterase (TDP1); settings: recombinant TDP1, AlphaScreen DNA substrate cleavage; series mostly up to 130 µM; activity change, negative = inhibition: at the top concentration; further: nearly all actives have a fitted effect of over 40% in size
Sequence (Q9NUW8 whole entry, looked up): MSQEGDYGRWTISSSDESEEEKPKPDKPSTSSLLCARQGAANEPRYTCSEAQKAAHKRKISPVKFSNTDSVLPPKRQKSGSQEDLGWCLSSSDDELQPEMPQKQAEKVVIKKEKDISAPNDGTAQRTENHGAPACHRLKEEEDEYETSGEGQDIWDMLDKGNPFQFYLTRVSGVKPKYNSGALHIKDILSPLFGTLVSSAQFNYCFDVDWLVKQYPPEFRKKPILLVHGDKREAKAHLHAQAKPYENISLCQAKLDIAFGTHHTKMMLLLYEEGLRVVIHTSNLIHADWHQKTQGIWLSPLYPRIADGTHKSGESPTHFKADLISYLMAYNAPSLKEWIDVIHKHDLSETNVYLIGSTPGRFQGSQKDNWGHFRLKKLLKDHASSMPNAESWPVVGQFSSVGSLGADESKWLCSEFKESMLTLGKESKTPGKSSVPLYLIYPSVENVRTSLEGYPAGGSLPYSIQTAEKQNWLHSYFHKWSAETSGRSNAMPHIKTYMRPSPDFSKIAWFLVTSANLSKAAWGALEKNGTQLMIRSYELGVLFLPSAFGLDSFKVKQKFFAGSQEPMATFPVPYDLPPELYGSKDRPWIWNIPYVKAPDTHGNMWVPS
Source text: NIH Molecular Libraries Probe Production Network [MLPCN]
NIH Chemical Genomics Center [NCGC]
Assay Provider: Yves Pommier and Christophe Marchand, National Cancer Institute
Assay Title: qHTS Assay for Inhibitors of Tyrosyl-DNA Phosphodiesterase (TDP1); further: nearly all actives have a fitted effect of over 40% in size
Human tyrosyl-DNA phosphodiesterase I (Tdp1) is a rational anticancer target because this enzyme is involved in the repair of DNA lesions created by the trapping of human DNA topoisomerase I (Top1) following treatment by anticancer agents such as camptothecins. Recombinant Tdp1 was expressed and purified from E. coli in the laboratory (Anthony et al, Nucleic Acids Research, 2007, Vol. 35, 4474-4484). A Tdp1 DNA substrate bearing a 5' biotin and a 3' phospho-tyrosine was obtained by custom synthesis. This oligonucleotidic DNA substrate was subsequently coupled to a fluorescein isothiocyanate (FITC) group via the free amino group present on the phospho-tyrosine. Tdp1 was screened against the NCGC small molecule library using the AlphaScreen (AS) detection method in which a streptavidin donor AS bead is bound at the 5' end and an anti-FITC AS acceptor bead is bound at the 3' end of the DNA oligonucleotidic substrate. In the presence of Tdp1, the enzyme cleaves the tyrosine-FITC group, leaving a 3' end phosphate on the DNA substrate. This cleavage reaction results in a loss of signal in AS.
[1] 3 ul of buffer is dispensed in columns 3 & 4 as negative control (no enzyme and maximum signal),
[2] 3 ul of enzyme (1 nM final) is dispensed in columns 1,2, 5-48,
[3] 1 ul of substrate (15 nM final) is dispensed throughout the plate,
[4] 1 ul of AS donor/acceptor bead mix (10 ug/ml final) is dispensed throughout the plate
3 ul of Tdp1 enzyme is dispensed to 1536-well Kalypsys black solid bottom plates. Compounds and controls (23 nl) are transferred via Kalypsys Pin Tool. The plates are incubated for 15 min at room temperature, and then 1 ul of substrate is added to start the reaction. After 5 min incubation at room temperature, 1 ul of AS donor/acceptor bead mix is added and the plates are further incubated for 10 min at room temperature. The detection is then performed on a PerkinElmer Envision reader.
On the % scale 0 is the no-effect control and ±100 the full control effect; potency means the concentration at half of the fitted maximal effect.

Activity change, negative = inhibition, inactive:
Cc1ccc(CCC(=O)Nc2ncc(Cc3cc(Cl)ccc3Cl)s2)o1 2.56%
COC(=O)c1ccc(NC(=O)CSc2n[nH]c(-c3ccccc3)n2)cc1 8.11%
O=C(OCC#CCSc1nnc(-c2ccco2)o1)c1ccc(F)cc1 -3.06%
CCc1ccc(CNC(=O)CCc2nc(-c3cccs3)no2)cc1 1.31%
O=C(CNC(=O)c1ccccc1)OC(C(=O)Nc1cc([N+](=O)[O-])ccc1F)c1ccccc1 (stereo unspecified) -0.0203%
Cc1cc(CN(C)C(=O)c2cc(COc3ccc(C)c(C)c3)on2)n[nH]1 4.51%
O=C1CCc2cc(S(=O)(=O)Nc3cccc(Oc4ccccc4)c3)ccc2N1 2.51%
N#CN1CCC(NC(=O)c2ccc(F)cc2)CC1 0.796%
CCc1ccc(OCCCn2c(CCCNC(=O)C3CCCCC3)nc3ccccc32)cc1 1.74%
Cc1ccnc2nc(C(=O)OCC(=O)N(CC(C)C)CC(C)C)nn12 0.595%
Cc1ccc(Cl)cc1NC(=O)C(C)n1nnc2sc(-c3ccccc3)cc2c1=O (stereo unspecified) 2.33%
Cc1cc2c(s1)c1cnn(Cc3c(F)cccc3Cl)c(=O)c1n2C 0.134%
Cc1cccc(NC(=O)CN2C(=O)c3ccccc3C2=O)c1C 3.47%
COc1cccc(NC(=O)C(=O)NCC(c2ccc3c(c2)OCO3)N2CCN(C)CC2)c1 (stereo unspecified) 4.4%
COc1cc(C(=O)NCCc2csc3nc(-c4ccccc4C)nn23)cc(OC)c1OC 8.88%
Cc1nnc(SCC2=C(C(=O)O)N3C(=O)C(NC(=O)Cn4nc(C)c(Cl)c4C)C3SC2)s1 (stereo unspecified) 0%
Cc1cc(=O)oc2cc(OC(C)C(=O)Nc3ccc(N4CCOCC4)cc3)ccc12 (stereo unspecified) 2.14%
N#Cc1nc(Nc2cccc(Cl)c2)nc(NC2CCCC2)n1 -2.17%
Cc1ccc2nc(-c3ccc(O)cc3)c(Nc3ccc4c(c3)OCO4)n2c1 6.98%
COc1ccc(N2C(=O)CSC23C(=O)N(Cc2cccc(F)c2)c2ccccc23)cc1Cl (stereo unspecified) 5.63%
O=C(CNC(=O)c1ccc(Cl)cc1Cl)OC(C(=O)Nc1cc(C(F)(F)F)ccc1Cl)c1ccccc1 (stereo unspecified) 0.0717%
Cc1csc(NC(=O)CSc2nc(=O)cc(N)n2-c2ccc(F)cc2)n1 0.637%
NC(=O)C1CCN(C(=O)c2cccc(NC(=O)c3nsc4ccccc34)c2)CC1 2.7%
CCOC(=O)c1ccc(NC(=O)CC2C(=O)N(c3ccccc3)C(=O)N2Cc2cccs2)cc1 (stereo unspecified) 8.97%
COc1cc(F)c(S(=O)(=O)N2CCCN(S(=O)(=O)c3ccc(N)cc3)CC2)c(F)c1 2.59%
CN(CCOc1ccccc1)C(=O)c1cc(-c2ccco2)nc2ccccc12 -10%
O=Cc1ccc(OCc2cn3ccccc3n2)cc1 -7.14%
O=C1CSc2ccc(C(=O)NCc3ccccn3)cc2N1 0.216%
CC1CCCN(C(=O)c2cc(-c3ccco3)nc3ccccc23)C1 (stereo unspecified) -2.87% [at 56.1 µM]
O=C(Cc1ccc([N+](=O)[O-])cc1)N/N=C/c1ccco1 0%
OC[C@@H]1O[C@H](n2cnc3c(SCc4ccccc4)ncnc32)[C@H](O)[C@H]1O 3.08%
Cc1ccc(-c2nnc3ccc(SCC(N)=O)nn23)cc1 3.35%
COc1ccc(C(=O)Nc2ccc(-n3nncc3-c3ccccc3)cc2)cc1OC 10.4%
Cc1ccc2nc(-c3ccncc3)cc(C(=O)Nc3ccncc3)c2c1 4.27%
CCSc1nnc(NC(=O)c2cc(=O)c3cc(C)c(C)cc3o2)s1 3.68%
O=C(CCc1ccccc1)NCCc1cccs1 6.33%
CCCCNc1ccc(-c2nc(-c3ccncc3)no2)cc1[N+](=O)[O-] 0%
Cc1ccc(-n2ncc3c(NCCCn4ccnc4)ncnc32)cc1Cl 13%
O=C(Nc1ccc2nc(SCCOc3ccccc3Cl)sc2c1)c1ccco1 -0.521%
O=C(O)CCC(=O)N(Cc1ccccc1)Cc1ccccc1 2.81%
CC(=O)NCc1ccc(-c2csc(NC(=O)CCCc3nc4ccccc4c(=O)[nH]3)n2)cc1 2.93%
Cc1cnc(NC(=O)CSc2nnc(C)s2)s1 4.02%
CCC(=O)Nc1cccc(-c2nc3cc(C)ccc3o2)c1 5.69%
O=S(=O)(c1ccc2c(c1)OCCCO2)N1CCN(S(=O)(=O)c2c(F)cccc2F)CC1 -2.34%
COc1ccc(NC(=O)CCN2C(=O)/C(=C/c3ccc4c(c3)OCO4)SC2=S)cc1 2.5%
CC(C)c1ccc(NC(=O)C2CCN(c3nc(-c4ccc(C(C)C)cc4)no3)CC2)cc1 8.11%
CCN1CCN(c2cc(C)c3cc(NC(=O)c4cc(Cl)ccc4OC)ccc3n2)CC1 5.88%
COc1ccc(C2Nc3ccccc3C(=O)N2Cc2ccccc2)cc1COc1ccc(C(N)=O)cc1 (stereo unspecified) -0.753%
COc1ccc(C(=O)NCc2cn3ccccc3n2)cc1 4.76%
COc1ccc(C2Nc3ccccc3C(=O)N2Cc2ccc(CNC(=O)CO)cc2)cc1COc1ccc(NC(C)=O)cc1 (stereo unspecified) -19.1%
CCn1c(COc2ccccc2)nnc1SCC(=O)NCc1ccco1 -2.53%
CCCNC(=O)CN(Cc1ccccc1F)S(=O)(=O)c1ccc(C)cc1 0%
NC(=O)CSc1nnc(NC(=O)c2ccc3ccccc3c2)s1 -9.3%
Cc1ccc(Nc2nc(N)nc(CN3CCN(Cc4ccccc4)CC3)n2)cc1Cl 6.79%

Potency, inactive and 50.1 µM (active):
Nc1ccc2c3c(cccc13)C(=O)NC2=O

Potency, active:
CN1C(=O)/C(=C/c2ccco2)SC1=Nc1cccc(C(=O)O)c1 25.1 µM
C=C1c2cccc(OC)c2O[C@H](C(=O)OCC)[C@@H]1CCCCCC 35.5 µM
Cc1nnc(SCC(=O)Nc2ccc(S(=O)(=O)Nc3ccc(Cl)nn3)cc2)s1 39.8 µM
O=c1[nH]c(=S)[nH]c2[nH]c(=S)[nH]c12 8.91 µM
O=C(COC(=O)CCC(=O)c1cccs1)NCc1ccco1 22.4 µM
Cc1cc(NC(=O)CSc2nc(=O)cc(N)n2-c2ccc(F)cc2)no1 100 µM
CSc1nnc(SCc2nc3sc(C(=O)O)c(C)c3c(=O)[nH]2)s1 22.4 µM
COc1ccc(CCc2nc(-c3cccs3)no2)cc1 89.1 µM
Cc1ccc(C(=O)O)cc1-c1ccc(/C=C2\SC(=O)N(CC(=O)Nc3ccc4c(c3)OCO4)C2=O)o1 10 µM
C=CCCN(Cc1ccccc1)S(=O)(=O)c1ccccc1Br 39.8 µM
Cc1ccccc1Nc1nc(-c2cccnc2)cs1 100 µM
